“And” between values parts separate entries of the source, which are not always exact repeats. Equal entries are not always repeated. Inconclusive results are not listed. The source made the active and inactive calls. The call rests on the fitted dose curve; in most records, active means well fitted curve in the direction sought with a large enough effect; inconclusive means small, poorly fitted or top-dose-only effect, or another doubt; inactive means no such curve, though single readings can be large or run the other way.
Assay: qHTS Assay for Identifying Gametocytocidal Compounds (AID 743244);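 on max response: actives lower the fluorescent signal which means gametocytes are killed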
Conditions: P. falciparum 3D7 stage III-V gametocytes, alamarBlue, 72 h; max response: stronger effect = lower value
In short: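 Stage III-V P. falciparum 3D7 gametocytes, 20,000 per well, were exposed to compounds for 72 h at 37C, 5% CO2. AlamarBlue was then added for 24 h and viability was read as fluorescence at Ex 525/Em 598 nm.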
On the % scale 0 is the no-effect control and ±100 the full control effect; potency means the concentration at half of the fitted maximal effect.

SMILES	max response	Potency
O=P1(NCCCl)OCCCN1CCCl (stereo unspecified)	4.6% (inactive)	
CCN(CC)CCOC(=O)C(O)(c1ccccc1)c1ccccc1	-7.9% (inactive)	
CN(C)[C@@H]1C(=O)C(C(N)=O)=C(O)[C@@]2(O)C(=O)C3=C(O)c4c(O)cccc4[C@@](C)(O)[C@H]3C[C@@H]12	8.32% (inactive)	
C=C1C[C@@H]2[C@H](CC[C@]3(C)C(=O)CC[C@@H]23)[C@@]2(C)C=CC(=O)C=C12	-0.643% (inactive)	
CC[N+](CC)(CC)CC	-4.6% (inactive) and 7.33% (inactive)	
OCCN1CCN(CCCN2c3ccccc3Sc3ccc(C(F)(F)F)cc32)CC1		11.2 µM (active)
NCCc1cc(O)c(O)cc1O	0.974% (inactive)	
C=CCN1CC[C@]23c4c5ccc(O)c4O[C@H]2C(=O)CC[C@@]3(O)[C@H]1C5	6.99% (inactive) and 10.2% (inactive)	
CCN(CC)C(=O)N[C@@H]1C=C2c3cccc4[nH]cc(c34)C[C@@H]2N(C)C1		20 µM (active)
CC[N+]1(C)CCCC(OC(=O)C(O)(c2ccccc2)c2ccccc2)C1 (stereo unspecified)	-8.23% (inactive)	
O=C(NC(O)C(Cl)(Cl)Cl)NC(O)C(Cl)(Cl)Cl (stereo unspecified)	-4.63% (inactive)	
CCC(COC(=O)c1cc(OC)c(OC)c(OC)c1)(c1ccccc1)N(C)C (stereo unspecified)	10.7% (inactive)	
CCN(C(C)=O)c1cccc(-c2ccnc3c(C#N)cnn23)c1	4.87% (inactive)	
Clc1ccc(CCC(Cn2ccnc2)Sc2c(Cl)cccc2Cl)cc1 (stereo unspecified)		7.94 µM (active)
NP(N)(=O)NC(=O)c1ccc(F)cc1	-2.45% (inactive)	
N[C@@H]1C[C@H]1c1ccccc1	21.9% (inactive)	

SMILES	max response	Potency
Cc1ccc(-c2nc3ccc(C)cn3c2CC(=O)N(C)C)cc1	7.35% (inactive)	
CC1OC(C)OC(C)O1 (stereo unspecified)	-0.681% (inactive) and 11.3% (inactive)	
O=[N+]([O-])c1cc([As](=O)(O)O)ccc1O		3.98 µM (active)
CN1C(=S)CN=C(c2ccccc2)c2cc(Cl)ccc21	-6.22% (inactive)	
COc1cc([C@@H]2c3cc4c(cc3[C@H](O)[C@H]3COC(=O)[C@H]23)OCO4)cc(OC)c1OC	11.4% (inactive)	
Clc1cccc(N2CCNCC2)c1	0.639% (inactive)	
C#CCN(C)[C@H](C)Cc1ccccc1	-11.5% (inactive)	
CN1CCN(C(=O)O[C@H]2c3nccnc3C(=O)N2c2ccc(Cl)cn2)CC1	-4.73% (inactive)	
Cc1ccc2c(c1)C1CN(C)CCC1N2 (stereo unspecified)	-7.38% (inactive)	
CCN(CC)CCN1C(=O)CN=C(c2ccccc2F)c2cc(Cl)ccc21	9.52% (inactive)	
CCC(C(N)=O)N1CCCC1=O (stereo unspecified)	-7.9% (inactive)	
CC(C)=CC1C(C(=O)OCc2cccc(Oc3ccccc3)c2)C1(C)C (stereo unspecified)	5.27% (inactive)	
CN(C)CCc1ccc(O)cc1	-0.843% (inactive)	
CCOC(=O)C1(c2ccccc2)CCN(CCC(C#N)(c2ccccc2)c2ccccc2)CC1	18.9% (inactive) and -7.07% (inactive)	
CC(C)(N)Cc1ccc(Cl)cc1	12.2% (inactive)	
